Measurements from PubChem BioAssay AID2315 (National Center for Advancing Translational Sciences (NCATS), 2010).
In all, about 290,000 compounds went through this assay and about 27,000 (9.3%) were called active. The sample as a whole holds a higher share of actives than the screen did. A number with no mark means an inactive call. No stated cut-off is given here; in the data, active means inhibition mostly above about 28% (no sharp cut-off); inactive means mostly below about 43%.

Assay: A qHTS for Small Molecule Inhibitors of Shiga Toxin; further: 0% is about no effect
Settings: Vero cells, Shiga toxin protein synthesis inhibition reporter; at 38.7 µM, hits give high values
Work on `Cc1cccc(C(=O)NNC(=O)c2cccc([N+](=O)[O-])c2)c1` yielded an inhibition of 3.18%. `Clc1ccc(-c2cc(-c3ccccn3)on2)c(Cl)c1` gave an inhibition of 48.1%. Compound `COc1ccc(NS(=O)(=O)c2cc(NC(=O)C3CCCCC3)ccc2N2CCOCC2)cc1` has an inhibition of -4.94%. `CC(=O)Nc1ccc(C(=O)N(C2=NC(C)CS2)c2ccc(Cl)cc2)cc1` (centres undefined) showed an inhibition of 32.9%. For `O=C(CC1NCCNC1=O)Nc1cc(Cl)cc(Cl)c1` (centres undefined), the inhibition was -12.8%. `COc1ccc(C(=O)NC2CCN(C(=S)Nc3ccccc3)CC2)cc1` showed an inhibition of -2.02%. Compound `Cc1ccc2nc(NC(=O)C3CCN(S(=O)(=O)c4ccc5c(c4)oc(=O)n5C)CC3)sc2c1` has an inhibition of -20.5%. In the case of `COc1ccc(C2NC(=O)c3ccccc3N2)cc1` (centres undefined), the inhibition is reported as 62.6% (active). Compound `N#Cc1c(-c2ccccc2)cc(-c2ccccc2)nc1SCC(=O)O` has an inhibition of -7.81%. Compound `O/N=C(\C[n+]1ccccc1)c1ccc(Br)cc1` has an inhibition of 13.2%. With `Cc1cccn2c(=O)c3cc(C(=O)NCC4CCCO4)c(=N)n(Cc4ccc(F)cc4)c3nc12` (centres undefined) the inhibition was -2.34%. For `Cc1ccc2nc(-c3ccc(NC(=O)CN(C)S(=O)(=O)c4ccccc4)cc3)sc2c1`, the inhibition was 84.9% (active). Compound `Cc1cc(Cl)nc(NC(=O)Nc2cccc(Cl)c2)n1` has an inhibition of 61.3%. Work on `COc1ccc2nc(C)cc(Nc3cccc(C(=O)O)c3)c2c1` yielded an inhibition of -3.88%. For `Cc1ccc(C)c(OCc2cc(C(=O)N3CCN(c4cnccn4)CC3)no2)c1`, the inhibition was -3.53%. `Nc1nc(NC(=O)/C=C/c2ccccc2)nn1-c1ccccc1` gave an inhibition of 27%. Work on `CCOc1nc(-c2ccc(OC)cc2)ccc1-c1noc(-c2cc(OC)c(OC)c(OC)c2)n1` yielded an inhibition of 11.8%. `CC(=O)C1=C(C)NC(=O)NC1c1ccc2c(c1)OCO2` (centres undefined) showed an inhibition of 2.18%. Work on `CCOC(=O)C1=C(C)NC(=S)NC1c1cccs1` (centres undefined) yielded an inhibition of -11.1%. In the case of `COc1ccc(C[C@H](C(=O)O)N2C(=O)c3ccc(C(=O)O)cc3C2=O)cc1`, the inhibition is reported as 2.25%. In the case of `CC1(C(=O)NNC(=S)NCC2CCCO2)CC1(Cl)Cl` (centres undefined), the inhibition is reported as -2.83%. With `COc1ccc(COC(=O)N/N=C(\C)CC(=O)Nc2ccc(Cl)cc2)cc1` the inhibition was -3.95%. Work on `Cc1cc(-c2ccc(S(=O)(=O)N3CCN(c4cccc(C(F)(F)F)c4)CC3)s2)on1` yielded an inhibition of -3.9%. Compound `O=C(Cc1ccccc1F)NC1CCSc2ccccc21` (centres undefined) has an inhibition of 8.44%. For `COc1cccc(C(=O)NCCSc2ccc(Br)cc2)c1`, the inhibition was 0.537%. `COc1ccc2oc(C(=O)NCC(Cc3ccccc3)N(C)C)c(C)c2c1` (centres undefined) gave an inhibition of 19.2%. For `COc1cccc(CNC(=O)c2nnn(CC(=O)Nc3cc(C)ccc3C)c2N)c1`, the inhibition was -3.78%. Compound `CN(C(=O)CN1C(=O)CCSc2ccc(S(=O)(=O)N3CCCC3)cc21)c1ccccc1` has an inhibition of -7.94%. With `COC(=O)C(C)n1cnc2c(nnn2-c2cccc(Cl)c2)c1=O` (centres undefined) the inhibition was 26%. Work on `CC(=O)c1cc(C#N)c(N2CC(C)OC(C)C2)nc1C` (centres undefined) yielded an inhibition of -8.18%. For `CC(=O)c1cnc(-c2ccccc2)s1`, the inhibition was 59% (active). Work on `Cc1cccc(N2C(=O)SC(N(CC(=O)O)c3cccc(C)c3)C2=O)c1` (centres undefined) yielded an inhibition of 49.7%. In the case of `CCN(CC)CCN(C(=O)c1ccc(S(=O)(=O)N2CCOCC2)cc1)c1nc2cc3c(cc2s1)OCCO3`, the inhibition is reported as 44.5% (active). `CCOC(=O)n1c(SCC(=O)N(CC)CC)nc2ccccc21` gave an inhibition of -11%. `Cc1ccc(OCC(=O)Nc2ccc(N3CCN(C(=O)c4ccco4)CC3)cc2)c(C)c1` showed an inhibition of -6.09%. With `COc1cc(/C=N/Nc2nc3ccccc3s2)ccc1O` the inhibition was 62.5% (active). For `Cc1ccc(C)c(N2CCN(C(=O)CCCCCn3c(=S)[nH]c4ccc(N5CCOCC5)cc4c3=O)CC2)c1`, the inhibition was 1.81%. With `COC(=O)c1ccc(CSc2nncn2C)cc1` the inhibition was 177% (active). With `Cc1ccc(NC(=O)CN(C)C(=O)COC(=O)C(C)(C)Oc2ccc(Cl)cc2)cc1` the inhibition was -9.8%. `O=C(c1ccco1)N1CCN(C(=O)c2ccc(COc3ccc(F)cc3)o2)CC1` gave an inhibition of 2.42%. `Cc1ccc(C(=O)COC(=O)CCN2C(=O)C3C4CCC(C4)C3C2=O)cc1C` (centres undefined) gave an inhibition of 34.8%. For `CCc1ccc(NC(=O)C(=O)NNC(=O)c2cccs2)cc1`, the inhibition was 39.1% (active). In the case of `COc1ccccc1OCc1ccc(C(=O)N2CCN(C)CC2)o1`, the inhibition is reported as 10.1%. Work on `C=CCn1c(SCC(=O)NCC2CCCO2)nc2sc(C)c(C)c2c1=O` (centres undefined) yielded an inhibition of -9.53%. In the case of `Oc1ccc(/C=N/Nc2ccc(C(F)(F)F)cn2)cc1O`, the inhibition is reported as 108% (active). With `CC(=O)Nc1ccc(-c2nc3ccccc3o2)cc1` the inhibition was 54.7% (active). `O=C(Cc1cccs1)Nc1nnc(C2CC2)s1` showed an inhibition of 18.3%. `Cc1ccc(NC(=O)CSc2cccc3cccnc23)c(C)c1` showed an inhibition of 21.1%. Work on `O=C(/C=C/c1cccc(C(F)(F)F)c1)N1CCN(c2ccccn2)CC1` yielded an inhibition of -28.6%. Compound `Cc1ccc(SCC(=O)c2cc(C)c(OC(=S)N(C)C)c(C)c2)cc1` has an inhibition of 37.1%. For `CN(CC(=O)Nc1ccc(Cl)cc1)C(=O)CNC(=O)c1ccc2ccccc2c1`, the inhibition was 121% (active). `CN(C(=O)c1cccc(OC2CCN(S(=O)(=O)N(C)C)CC2)c1)C1CCOC1` (centres undefined) showed an inhibition of 21.6%. Work on `COc1ccc(C(=O)N2CCCN(C)CC2)c(OC)c1` yielded an inhibition of -2.8%. For `COc1ccc(CNC(=O)C2CCN(C(=O)c3ccco3)CC2)cc1`, the inhibition was -12.4%. In the case of `CC(CN1CCOCC1)OC(=O)c1ccc(Cl)cc1Cl` (centres undefined), the inhibition is reported as 38.1%. Compound `Cc1ccc2c(c1)N(CC(=O)N1CCCC(C)C1)C(=O)CO2` (centres undefined) has an inhibition of 2.65%. With `O=C1CCC([N+](=O)[O-])C(c2ccccc2Br)N1` (centres undefined) the inhibition was 4.29%. For `O=C(/C=C/c1ccc([N+](=O)[O-])o1)NNC(=O)c1ccc(F)cc1`, the inhibition was 120% (active). Compound `Cc1ccc(C)c(N2CCN(C(=O)Cn3ncn4cccc4c3=O)CC2)c1` has an inhibition of -2.82%.
